The values below come from PubChem BioAssay AID1446 (The Scripps Research Institute Molecular Screening Center, 2008).

Structures are written as SMILES. “And” between values parts separate entries of the source, which are not always exact repeats. Equal values may be shown once. Hit rate of the full screen: of about 220,000 compounds, about 2,400 (1.1%) were called active.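 Rule for the calls: active = inhibition above the campaign mean plus 3 SD over all tested compounds (cut at about 24% in these data); inactive = the rest.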 Shown is part of a subset that was picked to be rich in actives.

The nature of the assay: reduced viability of JAK2V617F-dependent Ba/F3 cells, primary screen, JAK2V617F inhibitor project, cell-based, Ba/F3 EpoR-JAK2V617F, luminescence (AID 1446).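 Note: cytokine-independent growth of Ba/F3 cells driven by EpoR plus mutant JAK2; 0% = DMSO-treated cells and 100% = JAK inhibitor I control.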 Particulars: ATP luminescence, at 5.6 µM, active compounds read high.
Consider `CC(C)(C)NC(=O)c1ccc(Cn2cc(C(F)(F)F)ccc2=O)cc1`, for which the inhibition – broadly, the drop in the measured response relative to a control, in per cent – was 0.95% (inactive).

As to `Cc1ccc(/C=N/NC(=O)COc2ccccc2-c2ccccc2)cc1`, the inhibition is 86.5% (active).

Regarding `CCC1CCCCN1CCCNC(=O)Cn1nc(-c2ccccc2)ccc1=O` (stereo unspecified), the inhibition is -2.73% (inactive).

Take `O=C(Nc1ccccc1)Nc1ccc(C(F)(F)F)cn1`: the inhibition is 2.61% (inactive).

As to `COc1ccc2nc(SCc3ccccc3)nc(C)c2c1`, the inhibition was 2.96% (inactive).

As for `CCN(CC)CCOC(=O)c1ccc(NC(=O)CNC(=O)c2ccccc2)cc1`, the inhibition is 0.68% (inactive).

For `COc1ccc(Nc2cc(C)nc(-n3nc(C)cc3C)n2)cc1`, the inhibition is 76.7% (active).

Consider `C=CCNC(=O)CSc1nc2scc(-c3ccco3)c2c(=O)n1CC=C`, for which the inhibition was -2.22% (inactive).

On to `O=C(C[n+]1cc(-c2ccc(Cl)c(Cl)c2)n2c1CCC2)c1cccs1`, for which the inhibition was 4.8% (inactive).

As to `Cc1nnsc1C(=O)NCc1c(F)cccc1Cl`, the inhibition was 1.93% (inactive).

As to `CCOc1cc(C(=O)N2CCc3cc(OC)c(OC)cc3C2)ccc1OC(F)F`, the inhibition was 82.7% (active).

With `CCc1cccc(NC(=O)CCNS(=O)(=O)c2cccc3nonc23)c1`, the inhibition was -3.57% (inactive).

On to `Cc1ccc(-c2cnc(NC(=O)CCC(=O)N(C)Cc3ccccc3)n2C)cc1`, for which the inhibition was 40.1% (active).

Turning to `COc1ccc(F)cc1S(=O)(=O)Nc1ccc2c(c1)OCO2`, the inhibition was 0.08% (inactive).

Turning to `CCOC(=O)C1C(c2ccc(OC)c(OC)c2)c2c([nH][nH]c2=O)CC1(C)O` (stereo unspecified), the inhibition is -0.54% (inactive).

For the compound `COc1ccc2nc(Nc3nc4ccc(NC(C)=O)cc4s3)sc2c1`, the inhibition is -4.43% (inactive).

Turning to `COc1ccc(OC(C)C(=O)NCCc2nc3ccccc3[nH]2)cc1` (stereo unspecified), the inhibition was -2.24% (inactive).

With `CC(C)C(=O)Nc1oc(-c2ccccc2)cc1C#N`, the inhibition was 0.17% (inactive).

`N#Cc1ccc(OCc2nnc(-c3ccc([N+](=O)[O-])cc3)o2)cc1`: the inhibition is 1.03% (inactive).

On to `Cc1c(Cl)c([N+](=O)[O-])nn1CCCC(=O)NC(C)c1ccccc1` (stereo unspecified), for which the inhibition is 0.46% (inactive).

Consider `C[C@H](NC(=O)c1ccccc1Cl)C(=O)OCCOc1cccc(Cl)c1`, for which the inhibition is -3.18% (inactive).

With `CCOc1cc(/C=C2/C(=N)N3OC(C)=CC3=NC2=O)ccc1OC`, the inhibition is 1.56% (inactive).

For `COc1ccc(F)cc1C(=O)C1CCCN(C(=O)CCc2ccccn2)C1` (stereo unspecified), the inhibition was 0.16% (inactive).

In the case of `Cc1nccn1CC(=O)N/N=C/c1ccc(O)c(O)c1`, the inhibition was -3.5% (inactive).

With `Cc1ccc(N(C(=O)c2ccc(S(=O)(=O)N(C)C)cc2)C2C=CS(=O)(=O)C2)cc1` (stereo unspecified), the inhibition is -0.1% (inactive).

Regarding `CC1(C)C2CC=C(/C=N/NC(=O)c3ccc(Cl)cc3)C1C2` (stereo unspecified), the inhibition was -0.76% (inactive).

With `CCOC(=O)C1(S(=O)(=O)c2ccccc2)CCN(Cc2ccccc2)CC1`, the inhibition is 0.13% (inactive).

For the compound `CC(C)(C)c1ccc(C(=O)NCCn2c(N)c(C#N)c3nc4ccccc4nc32)cc1`, the inhibition was 1.57% (inactive).

Take `COC(=O)Nc1nc2ccc(Sc3ccccc3)cc2[nH]1`: the inhibition is 83.8% (active).

Turning to `CCCCN1C(=O)/C(=C(/C#N)C(N)=O)c2ccccc21`, the inhibition is -3.07% (inactive).

Turning to `Oc1ccc2ccccc2c1N=Nc1nccs1`, the inhibition was 98.2% (active).

Turning to `CCn1c2ccccc2c2cc(NC(=O)CNC)ccc21`, the inhibition is -0.79% (inactive).

As for `CCCCC1S/C(=N/N=C/c2cccs2)NC1=O` (stereo unspecified), the inhibition is 1.12% (inactive).

Consider `COc1ccc(NC(=S)Nc2ccccc2Cl)cn1`, for which the inhibition was 4% (inactive).

For the compound `CCOC(=O)c1[nH]c2c(c1C)C(=O)CC(c1ccc(N(C)C)cc1)C2` (stereo unspecified), the inhibition is 0.77% (inactive).

Regarding `COc1ccc(CC(=O)NCc2nnc(SCC(=O)Nc3nccs3)n2C)cc1`, the inhibition is -0.03% (inactive).

For `COc1cccc(C(=O)Nc2ccc(N3CCCC3)cc2)c1`, the inhibition is 59.5% (active).

As to `COc1ccc(Cn2c(-c3ccc(Cl)cc3)c[n+]3ccccc23)cc1`, the inhibition was 88.9% (active).

With `CC(C)CC(COCc1ccc(Cl)cc1)N1CCN(C(=O)c2ccc(C(F)(F)F)cc2)CCC1=O` (stereo unspecified), the inhibition is -1.84% (inactive).

Regarding `C=CCNc1scc(-c2ccccc2)[n+]1CC=C`, the inhibition was -1.89% (inactive).

Take `O=C(Nc1nc2ccc([N+](=O)[O-])cc2s1)c1ccncc1`: the inhibition is -1.41% (inactive).

For the compound `CCOc1ccc(-n2c(O)c(/C=N/Nc3nnc(C)c(=O)[nH]3)c3ccccc3c2=O)cc1`, the inhibition was -1.02% (inactive).

Consider `O=C(CCl)N(Cc1cccc([N+](=O)[O-])c1)c1cccc(Cl)c1`, for which the inhibition was 84.1% (active).

In the case of `COc1ccc(S(=O)(=O)NC(C)C)cc1C(=O)NC1CCCCC1`, the inhibition is -1.5% (inactive).

Turning to `COc1ccc(Nc2oc(-c3ccccc3Cl)nc2C#N)cc1`, the inhibition was 50.8% (active).

As for `Cc1ccc(S(=O)(=O)N(C)C2(C)CCS(=O)(=O)C2)cc1` (stereo unspecified), the inhibition is -0.37% (inactive).

In the case of `O=C(N/N=C/c1c[nH]c2ccccc12)c1cc2ccccc2o1`, the inhibition was 0.06% (inactive).

For the compound `C/C(=N\NC(=O)c1cccc(N2CCCC2=O)c1)c1ccc(N)cc1`, the inhibition is 0.87% (inactive).

For the compound `CC#CC[N+](C)(C)CCCCCC`, the inhibition was 35.9% (active).

On to `Nc1nnc(SCC(=O)OCc2ccc(Cl)c(Cl)c2)s1`, for which the inhibition was 1.09% (inactive).

`COc1cc2c(cc1O)[C@H](Cc1ccc(Oc3cc(C[C@@H]4NCCc5cc(OC)c(O)cc54)ccc3O)cc1)NCC2`: the inhibition was 1.92% (inactive).

As for `Cc1ccc(CNC(=O)C2CC(c3ccccc3[N+](=O)[O-])=NO2)o1` (stereo unspecified), the inhibition was -5.08% (inactive).

For the compound `Cc1ccc(S(=O)(=O)N2CCOCC2)cc1C(=O)OC1CCCCC1=O` (stereo unspecified), the inhibition was 0.06% (inactive).

Turning to `COc1ccc(NC(=S)NCCNC(C)=O)cc1`, the inhibition was -1.93% (inactive).

As to `Cc1coc(C)c1C(=O)CC1(O)C(=O)N(C)c2ccc(Cl)cc21` (stereo unspecified), the inhibition was 2.68% (inactive).

On to `O=C(c1ccc(OC2CCN(Cc3ccccn3)CC2)cc1)N1CCCCCC1`, for which the inhibition is -0.65% (inactive).

In the case of `CCOC(=O)N1CCN(C(=O)C2CCN(Cc3ccc(OC)cc3OC)CC2)CC1`, the inhibition is -0.59% (inactive).

On to `COc1ccc2nc(Nc3nc(-c4cc5ccccc5oc4=O)cs3)sc2c1`, for which the inhibition is -2.4% (inactive).

Regarding `CCOC(=O)c1ccc(NC(=O)CSc2ncccn2)cc1`, the inhibition is -1.61% (inactive).

As to `Cc1ccc(S(=O)(=O)NCCC(c2ccccc2)c2ccccc2)cc1C(=O)O`, the inhibition is 0.73% (inactive).

As to `COc1cc2c(cc1OC)C(/C=C/c1ccco1)=NCC2`, the inhibition was 1.51% (inactive).

For `O=C(CCl)Nc1ccc(Sc2ccc(NC(=O)CCl)cc2)cc1`, the inhibition was 39.2% (active).

As for `Nn1c(SCc2ccccc2)nnc1C1CCCCC1`, the inhibition was -0.47% (inactive).

As for `Cc1ccc(C(=O)C[n+]2cc(-c3ccccc3)n3c2CCCCC3)cc1`, the inhibition was 69.4% (active) and 87.4% (active).

With `COc1ccc2c(c1OC)C(=O)OC2Nc1nc(-c2ccccc2)cs1` (stereo unspecified), the inhibition was 68.6% (active).

Take `CC1(C)C2CC=C(/C=N/NC(=O)C3CC3)C1C2` (stereo unspecified): the inhibition was -1.08% (inactive).

Turning to `O=c1[nH]c2ccccc2s1`, the inhibition was 1.22% (inactive).

Turning to `NS(=O)(=O)c1ccc(NC(=O)COC(=O)c2ccc(Cl)nc2)cc1`, the inhibition is 0.7% (inactive).

As to `Cc1nc(N2CCC(C)CC2)c2c(C)c(C(=O)Nc3cc(F)ccc3C)sc2n1`, the inhibition is 2.17% (inactive).

Take `CCC1CCCCN1CCCNC(=O)C1CCC(Cn2c(=O)[nH]c3ccccc3c2=O)CC1` (stereo unspecified): the inhibition is 2.93% (inactive).

For `CCCc1nc2ccccc2c(=O)n1/N=C/c1ccc(O)c(O)c1`, the inhibition is 26.5% (active).

In the case of `COc1cc2c(cc1OC)CN(C(=O)c1ccc(S(=O)(=O)N3CCCCCC3)cc1)CC2`, the inhibition was 4.67% (inactive).

On to `COc1ccc(NS(=O)(=O)c2ccc(Oc3c(C#N)cccc3C#N)cc2)cc1`, for which the inhibition is 40.8% (active).

With `COc1cc(/C=C2/C(=O)ON=C2C)ccc1OCc1ccccc1F`, the inhibition was -2.39% (inactive).

Take `Cn1c(N)c(C(=O)COC(=O)/C=C/c2ccc(OC(F)F)cc2)c(=O)n(C)c1=O`: the inhibition was 2.97% (inactive).

`C=CCSc1nnc(NC(=O)c2ccc(NC(C)=O)cc2)s1`: the inhibition is -0.62% (inactive).
